Screens deposited in PubChem by several laboratories.
Wnt act = activates Wnt/beta-catenin signaling in a reporter cell assay; activator, plate reader; activation, % at 9.35 µM; 300,000 tested, 1.2% active; in the data active = activation above about 30%, passing the limit was not always enough; inconclusive = no clear call, values can overlap the other calls;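 also: 0% = neutral control wells and 100% = positive control wells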
MITF act = MITF TRPM1 promoter activation in melanoma cells; SK-MEL-5 TRPM1-promoter luciferase, 24 h; % of positive control, neutral wells = 0; activation, % at 12.5 µM; 300,000 tested, 0.75% active; AID 588334;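 active = mean activation of at least 80% with every replicate also reaching 80%; inconclusive = mean reaches 80% but some replicate falls short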;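 also: 0% = neutral control wells and 100% = parthenolide positive control wells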
esBAF inh = inhibitors of esBAF chromatin remodeling in mouse ES cells | Bmi1-luciferase knock-in reporter, 24 h; 100% = twice the neutral-well signal | reporter increase, % at 12.5 µM | 350,000 tested, 2% active | AID 602393; in the data active = activation above about 40%; inconclusive = no clear call, values can overlap the other calls;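 also: 0% = median of the plate's neutral control wells and 100% = double that signal; a rise in the Bmi1 reporter signal indicates esBAF inhibition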
FXN GAA850 act = frataxin GAA850 promoter activation. HEK293 lucGAA850 FXN promoter luciferase reporter, 24 h; percent of 10 µM SAHA response. activation, % at 6 µM. 360,000 tested, 0.56% active. AID 540364;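 active = activation above the average of all compounds screened plus 3 SD, cutoff fixed separately per campaign, cut at about 7.5% in these data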;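 also: 0% = DMSO wells and 100% = 10 µM SAHA wells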
* hit, by the source's call; ? = inconclusive; nt = no result shown; ! = not confirmed by another sample. This is a sample that favours compounds with a hit; in the whole collection about 2.8% have one here.

SMILES | Wnt act | MITF act | esBAF inh | FXN GAA850 act
c1ccc2c(-n3cccn3)cccc2c1 | nt | 37 | 71* | 1
COc1ccc(-c2noc(-c3cccs3)n2)cc1OC | 60* | nt | 53* | 4
Cc1c(C(=O)NCc2ccoc2)oc2ccc3c(c12)C(=O)CC(C)(C)O3 | nt | 52 | 104* | -3
COc1ccc(NC(=O)Nc2cc(C)ccn2)cc1 | 44* | 9 | -67 | 3
CO[C@@H]1CN(C)C(=O)c2cc(NC(=O)C3CCC3)ccc2OC[C@H](C)N(Cc2nccs2)C[C@@H]1C | nt | nt | -4 | nt
Cc1nc(N)sc1N=Nc1ccc(Br)cc1 | nt | nt | 75* | 6
CCN(C(=O)c1cc2c(=O)n3cccc(C)c3nc2s1)C1CCCCC1 | -2 | 24 | 67* | 3
COc1ccc(S(=O)(=O)Nc2ccc3c(c2)C(=O)N([C@@H](C)CO)C[C@@H](C)[C@H](CN(C)Cc2ccncc2)OCCCC[C@H](C)O3)cc1 | nt | nt | 1 | nt
COc1cc(/C=N/OCC(=O)NC23CC4CC(CC(C4)C2)C3)ccc1OCc1ccccc1 | 6 | 42 | 62* | 5
O=C(O)C(O)Cc1c[nH]c2ccccc12 (stereo unspecified) | 0 | -2 | 14 | 2
c1ccc(COc2ccc(Nc3ncnc4nc[nH]c34)cc2)cc1 | 1 | 82* | 36 | 4
CSc1nc2ccc3nc(NC(=O)c4ccccc4)sc3c2s1 | 28 | 42 | 50* | 4
O=C(c1ccc(Cl)c([N+](=O)[O-])c1)N(Cc1ccc(Cl)cc1)C1CCS(=O)(=O)C1 (stereo unspecified) | 47* | -6 | nt | 0
CNC[C@H]1Oc2ccc(NC(=O)CCN3CCOCC3)cc2C(=O)N([C@@H](C)CO)C[C@H]1C | nt | nt | 0 | nt
O=C(CCCOC(=O)c1ccc(O)cc1)c1ccccc1 | -3 | 24 | 43* | 3
CCOc1ccc(-c2nc(CSc3nnc(N)s3)cs2)cc1OC | nt | 50 | 47* | 3
C[C@@H]1CN([C@H](C)CO)C(=O)Cc2cc(NC(=O)Cc3ccccc3)ccc2O[C@H]1CN(C)C(=O)Nc1cccc2ccccc12 | nt | nt | -3 | nt
O=c1oc(-c2cccs2)nc2sc3c(c12)CCC3 | nt | 9 | 46* | 0
O=C(O)C[C@@H]1C=C[C@@H](NC(=O)c2ccccc2F)[C@H](CO)O1 | nt | nt | 3 | nt
Cc1ccc(-n2c(C)cc(/C=N/Nc3ccc([N+](=O)[O-])cn3)c2C)cc1 | nt | -4 | nt | 2
O=C(COc1ccccc1Br)Nc1ccc2c(c1)OCCCO2 | 0 | 108* | 51* | 7
c1ccc2cc(OCc3nc4ccccc4[nH]3)ccc2c1 | nt | 21 | 51* | 2
CO[C@@H]1CN(C)C(=O)c2ccc(NC(C)=O)cc2OC[C@H](C)N(CC2CCCCC2)C[C@H]1C | nt | nt | -2 | nt
O=C(Nc1ccc(Cl)cc1Cl)c1csc(-c2cccnc2)n1 | -1 | 27 | 64* | 2
COCC(=O)N1C[C@H](C)[C@H](OC)CN(C)C(=O)c2cc(NC(=O)C3CCC3)ccc2OC[C@@H]1C | nt | nt | -5 | nt
SMILES | Wnt act | MITF act | esBAF inh | FXN GAA850 act
CC(=O)N1N=C(c2ccc(C)cc2)OC1c1ccc(Br)cc1 (stereo unspecified) | 12 | 90* | 38 | 6
C[C@H]1CN([C@@H](C)CO)S(=O)(=O)c2ccc(C#CC3(O)CCCC3)cc2O[C@H]1CN(C)C | nt | nt | -3 | nt
CC(C)Cn1cnc2c(SCc3ccccc3Cl)nc(N)nc21 | 1 | 26 | 55* | 5
O=c1c2ccccc2ncn1CCOc1ccccc1[N+](=O)[O-] | 4 | 54 | 67* | 4
COC(=O)c1cc(-c2ccc(OC)cc2)n[nH]1 | -2 | 91* | ? | 3
COc1ccc(O)c(C(=O)/C=C/c2cc3ccccc3o2)c1 | 1 | -1 | -11 | 2
COc1ccc(NC(=O)c2cc(-c3ccccc3OC)on2)cc1 | nt | 9 | 13 | -4
COc1ccc(Cc2c(-c3cccc(Cl)c3)nc3ccc(C)cn23)c(C)c1 | 18 | nt | 56* | nt
O=C(CSc1cn(Cc2ccccc2)c2ccccc12)Nc1nccs1 | 53* | nt | 73* | 3
NC(=O)c1ccsc1NC(=O)C1CCCN1S(=O)(=O)c1ccc(Cl)cc1 (stereo unspecified) | -2 | 8 | -11 | -2
CC(/C=N/NC(=O)Cc1cccn1C)=C\c1ccccc1 | nt | 51 | nt | 3
O=C(Nc1ccccc1F)N[C@H]1CC[C@H](CCNS(=O)(=O)c2ccccc2)O[C@H]1CO | nt | nt | 5 | nt
C[C@H](CO)N1C[C@H](C)[C@@H](CN(C)Cc2ccc(C(=O)Nc3ccccc3N)cc2)Oc2c(NC(=O)Nc3ccc4c(c3)OCO4)cccc2C1=O | nt | nt | 1 | nt
C=CCOc1c(CNc2cccc(C(=O)O)c2)cccc1OC | nt | 51 | 52* | 1
Cc1sc(NC(=O)C2CCCCC2)c(C#N)c1-c1ccccc1 | 42* | 79 | 93* | 5
CC1CCCC(C)N1C(=O)COC(=O)c1cccs1 (stereo unspecified) | -3 | 20 | 4 | 2
Cc1noc(C)c1NC(=O)N[C@H]1C=C[C@H](CC(=O)Nc2ccc(-c3ccccc3)cc2)O[C@@H]1CO | nt | nt | 7 | nt
CCOC(=O)C1=NN(c2ccc(Cl)cc2)C(=O)C1 | 65* | 145* | nt | 6
CC(=NC1CCCCC1)C1=C(O)c2ccccc2C1=O | ? | 90* | 14 | 4
OC(c1ccc(F)c(F)c1)c1nc(-c2cccs2)cs1 (stereo unspecified) | 0 | nt | 14 | 2
COc1ccccc1CNc1nc(C)c(C(=O)N(C)C)s1 | 0 | -4 | 2 | -1
C[C@H](CO)N1C[C@H](C)[C@H](CN(C)C(=O)CN2CCOCC2)Oc2ncc(C3=CCCC3)cc2C1=O | nt | nt | -5 | nt
O=C(Nc1ccc2nc(-c3cccs3)[nH]c2c1)c1ccco1 | nt | 103* | 83* | 3
Cc1ccccc1NC(=O)Nc1ccc(C(F)(F)F)cc1 | 38* | 38 | nt | 1
CCC(=O)N1CCc2nc(-c3ccccc3)sc2C1 | 13 | 84* | 46* | 6
SMILES | Wnt act | MITF act | esBAF inh | FXN GAA850 act
CCc1ccc(/C=N\NC(=O)c2ccc(Br)o2)s1 | nt | 51 | nt | 2
O=c1c2ccccc2oc2ccc(NCCCN3CCOCC3)cc12 | 26 | 137* | -6 | 6
Cc1cc2nc(-c3ccc(SCc4ccccn4)nc3)[nH]c2cc1C | ? | 67 | 64* | -1
COc1ccc(C(=O)N2CCN(c3ccc(C(C)=O)cc3)CC2)cc1S(=O)(=O)N1CCCC1 | 7 | -1 | 48* | 4
C=CCn1c(C)cc(C(=O)CSc2nc3ccccc3c(=O)[nH]2)c1C | 44* | 16 | 12 | 4
N#Cc1ccccc1OCC(=O)NC1CCCCC1 | -1 | 42 | nt | 2
O=c1c2ccccc2nc2sc(Nc3cccc(Cl)c3)nn12 | 22 | 37 | 46* | 1
[O-]/[N+](=C/c1ccco1)c1ccccc1 | 7 | 26 | 14 | 2
Cc1ccccc1-c1nc2cc(Cl)ccc2o1 | 38* | ? | nt | 2
O=C(O)CCC(=O)N1CCN(c2nc3ccccc3s2)CC1 | 7 | -9 | 0 | 0
C[C@@H]1CN([C@H](C)CO)C(=O)c2cc(-c3ccccc3)cnc2O[C@H]1CN(C)C(=O)C1CCOCC1 | nt | nt | 0 | nt
C[C@@H](NC(=O)C[C@H]1C=C[C@@H](NC(=O)C2CCOCC2)[C@H](CO)O1)c1ccccc1 | nt | nt | -1 | nt
C[C@H]1CN([C@@H](C)CO)C(=O)c2cc(NC(=O)C3CC3)ccc2O[C@@H]1CN(C)CC1CCCCC1 | nt | nt | -1 | nt
